The values that follow come from PubChem BioAssay (NCATS).

Inconclusive results are not listed. Unmarked numbers belong to inactive results. Calls of active or inactive are those of the source. The call rests on the fitted dose curve; in most records, active means well fitted curve in the direction sought with a large enough effect; inconclusive means small, poorly fitted or top-dose-only effect, or another doubt; inactive means no such curve, though single readings can be large; an effect the other way counts as inactive or inconclusive.

Experiment [1] deals with Rap guanine nucleotide exchange factor 3 (Homo sapiens) (UniProt O95398). Put plainly: Confirmatory qHTS for antagonist of cAMP-regulated guanine nucleotide exchange factor 3 (EPAC1) (AID 1645880). Further: nearly all actives have a fitted effect of over 55% in size. Further: potency means the concentration at half of the fitted maximal effect. An outline of the steps: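 Nucleotide exchange uses 100 nM EPAC1, 250 nM RAP1B-BODIPY-GDP and 50 uM GDP, with compounds in a concentration-titration series. After 5 min at room temperature, fluorescence (480 nm ex/540 nm em) is read every 5 min for 30 min. Data are normalized to control ATA and DMSO.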
Rap guanine nucleotide exchange factor 3 (Homo sapiens), sequence (O95398 whole entry, looked up): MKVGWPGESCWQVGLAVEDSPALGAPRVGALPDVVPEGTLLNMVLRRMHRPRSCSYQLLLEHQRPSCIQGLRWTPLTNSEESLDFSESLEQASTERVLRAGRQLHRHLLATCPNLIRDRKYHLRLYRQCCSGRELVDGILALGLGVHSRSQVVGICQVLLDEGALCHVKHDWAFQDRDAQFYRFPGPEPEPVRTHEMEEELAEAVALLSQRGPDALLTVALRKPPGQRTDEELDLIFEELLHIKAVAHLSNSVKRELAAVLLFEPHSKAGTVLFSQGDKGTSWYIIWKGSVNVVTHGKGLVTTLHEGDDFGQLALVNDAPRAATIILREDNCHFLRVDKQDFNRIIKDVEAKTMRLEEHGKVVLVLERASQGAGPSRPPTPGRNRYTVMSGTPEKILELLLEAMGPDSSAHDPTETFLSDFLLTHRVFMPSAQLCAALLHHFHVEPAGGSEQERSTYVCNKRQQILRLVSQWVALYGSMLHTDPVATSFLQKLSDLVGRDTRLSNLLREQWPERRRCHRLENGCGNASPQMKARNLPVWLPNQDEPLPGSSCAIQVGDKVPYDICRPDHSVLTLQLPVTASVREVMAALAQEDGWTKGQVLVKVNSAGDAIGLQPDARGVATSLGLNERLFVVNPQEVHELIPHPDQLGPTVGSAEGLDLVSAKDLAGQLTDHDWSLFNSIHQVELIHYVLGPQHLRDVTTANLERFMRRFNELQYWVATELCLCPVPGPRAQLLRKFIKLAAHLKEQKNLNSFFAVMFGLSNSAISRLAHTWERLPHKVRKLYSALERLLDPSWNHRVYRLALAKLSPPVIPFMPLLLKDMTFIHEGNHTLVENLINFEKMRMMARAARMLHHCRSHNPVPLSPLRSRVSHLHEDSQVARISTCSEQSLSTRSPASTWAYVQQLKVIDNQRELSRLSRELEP

Experiment [2] has the same target. Kind of experiment: Confirmatory qHTS for agonist of cAMP-regulated guanine nucleotide exchange factor 3 (EPAC1) (AID 1645881;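 further: EPAC1 catalysed release of BODIPY-GDP from Rap1B seen as fluorescence loss; 100% = effect of cAMP agonist control; nearly all actives have a fitted effect of over 75% in size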). (Quantitative high-throughput screening tests each substance at several concentrations.)
In experiment [3] the target is Rap guanine nucleotide exchange factor 4 (Homo sapiens) (UniProt Q8WZA2). Kind of experiment: Confirmatory qHTS for agonist of cAMP-regulated guanine nucleotide exchange factor 4 (EPAC2) (AID 1645884).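 Further: nucleotide exchange releases bodipy-GDP from Rap1 and this lowers its fluorescence; on the % scale 0 is the no-effect control and ±100 the full control effect; nearly all actives have a fitted effect of over 65% in size.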
Rap guanine nucleotide exchange factor 4 (Homo sapiens), sequence (Q8WZA2 whole entry, looked up): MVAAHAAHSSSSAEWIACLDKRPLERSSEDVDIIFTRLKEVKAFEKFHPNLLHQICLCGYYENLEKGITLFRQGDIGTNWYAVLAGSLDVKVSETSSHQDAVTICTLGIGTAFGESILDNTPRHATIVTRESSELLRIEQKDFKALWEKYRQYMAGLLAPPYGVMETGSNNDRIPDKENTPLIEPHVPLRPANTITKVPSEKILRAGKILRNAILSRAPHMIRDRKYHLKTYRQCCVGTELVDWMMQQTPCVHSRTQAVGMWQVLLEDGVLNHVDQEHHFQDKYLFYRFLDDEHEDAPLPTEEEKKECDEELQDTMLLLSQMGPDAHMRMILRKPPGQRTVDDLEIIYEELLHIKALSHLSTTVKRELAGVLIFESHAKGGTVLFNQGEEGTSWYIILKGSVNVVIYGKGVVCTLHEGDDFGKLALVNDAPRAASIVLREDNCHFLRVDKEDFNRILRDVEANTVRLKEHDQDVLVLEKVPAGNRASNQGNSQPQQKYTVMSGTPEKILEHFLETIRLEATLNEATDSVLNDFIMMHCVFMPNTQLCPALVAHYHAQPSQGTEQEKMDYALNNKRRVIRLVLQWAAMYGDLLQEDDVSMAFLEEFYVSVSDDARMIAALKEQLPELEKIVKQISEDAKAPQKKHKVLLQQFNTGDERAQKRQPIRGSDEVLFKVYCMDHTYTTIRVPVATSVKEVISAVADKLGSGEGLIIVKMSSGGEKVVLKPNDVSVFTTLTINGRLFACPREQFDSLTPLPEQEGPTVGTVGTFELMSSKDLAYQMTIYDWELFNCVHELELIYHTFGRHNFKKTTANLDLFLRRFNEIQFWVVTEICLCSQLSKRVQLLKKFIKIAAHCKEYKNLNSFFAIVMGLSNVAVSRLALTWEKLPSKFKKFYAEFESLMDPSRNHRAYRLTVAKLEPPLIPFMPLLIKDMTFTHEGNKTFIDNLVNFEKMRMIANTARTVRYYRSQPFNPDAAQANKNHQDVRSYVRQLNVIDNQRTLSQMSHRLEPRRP
For experiment [4] the target is unchanged. Kind of experiment: Confirmatory qHTS for antagonist of cAMP-regulated guanine nucleotide exchange factor 4 (EPAC2) (AID 1645885). Further: nearly all actives have a fitted effect of over 25% in size. Further: potency means the concentration at half of the fitted maximal effect. On activity change, negative = inhibition: on the % scale 0 is the no-effect control and ±100 the full control effect.
Experiment [5] addresses Rap guanine nucleotide exchange factor 3 (Homo sapiens) (UniProt O95398). Kind of experiment: Counterscreen qHTS for antagonist of cAMP-regulated guanine nucleotide exchange factor 3 (EPAC1) (AID 1645888).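 Further: fluorescence loss as bound BODIPY-GDP is released from Rap1B; % of control where 0% means no effect.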 An outline of the steps: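 Rap1B-BODIPY-GDP 250 nM + GDP 50 uM; cpds 7-pt, final 9.74 nM–152 uM (activator mode) or from 7.32 nM upwards (inhibitor mode); RT; FI 480/540 nm at 5 and 30 min, then ± cAMP, reread.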

For the compound `Cc1c(Br)c(=O)oc2c(Br)c(O)c(O)cc12`, the Potency in experiment [1] is 3.16 µM (active). Moreover, the Potency entry in experiment [2] and in experiment [4] was “inactive” each time. The activation in experiment [3] is 9.71% [at 17.1 µM, percent relative to cAMP agonist control]. Further, the activity change, negative = inhibition in experiment [5] is 21.7% [at 30.8 µM].

With `COc1cc(S(=O)(=O)Nc2ccccc2C)ccc1Cl`, the Potency result in experiment [1], in experiment [2], in experiment [3], in experiment [4] and in experiment [5] was “inactive” in each case.

Consider `CCn1c(C)nc2cc(C(=O)N/N=C(\C)c3ccccc3O)ccc21`, for which the Potency in experiment [1] was 7.08 µM (active). For the same compound, the Potency entry in experiment [2] and in experiment [4] was “inactive” in each case. Moreover, the activation in experiment [3] is 0.106% [at 17.1 µM, percent relative to cAMP agonist control]. Besides, the activity change, negative = inhibition in experiment [5] is -28% [at 30.8 µM].

As for `Cc1c(Cl)ccc2c(C(=O)O)cc(-c3ccccc3)nc12`, the Potency entry in experiment [1], in experiment [2] and in experiment [4] was “inactive” in each case. For the same compound, the activation in experiment [3] is 9.62% [at 17.1 µM, percent relative to cAMP agonist control]. Also, in experiment [5], the activity change, negative = inhibition is 5.51% [at 30.8 µM].

With `CCc1ccccc1C1=CC(=O)C[C@H](c2ccc(OC)cc2)C1`, the Potency result in experiment [1], in experiment [2], in experiment [3], in experiment [4] and in experiment [5] was “inactive” in each case.

As for `CCOc1ccc(/C(C)=N/NC(=O)C(OC)c2ccccc2)cc1` (stereo not given), the Potency result in experiment [1], in experiment [2], in experiment [3], in experiment [4] and in experiment [5] was “inactive” each time.

On to `COc1cc(/C=C/CNC[C@H]2O[C@@H](n3cnc4c(=O)[nH]c(N)nc43)[C@H](O)[C@@H]2O)ccc1O`, for which the Potency entry in experiment [1], in experiment [2], in experiment [3], in experiment [4] and in experiment [5] was “inactive” each time.

Regarding `COc1cc(/C=N/NC(=O)c2ccccn2)ccc1OC(=O)c1ccc(Br)cc1`, the Potency entry in experiment [1], in experiment [2], in experiment [3], in experiment [4] and in experiment [5] was “inactive” throughout.

Consider `O=C(O)C(c1ccccc1)N1C(=O)/C(=C\c2ccc(O)c(O)c2)SC1=S` (stereo not given), for which the figures for the Potency in experiment [1] and in experiment [4] were 6.75 µM (active) and 21.3 µM (active), respectively. Further, the Potency result in experiment [2], in experiment [3] and in experiment [5] was “inactive” in each case.

In the case of `COc1ccc(S(=O)(=O)N2CCC[C@H]2C(=O)N2CCC[C@H]2C(=O)NCc2ccccc2)cc1C`, the Potency entry in experiment [1], in experiment [2] and in experiment [4] was “inactive” each time. In experiment [3], the activation was 4.41% [at 17.1 µM, percent relative to cAMP agonist control]. For the same compound, in experiment [5], the activity change, negative = inhibition is -5.32% [at 30.8 µM].

In the case of `Cc1nn(-c2ccccc2)c(C)c1NC(=O)COC(=O)Cc1cccc(C(F)(F)F)c1`, the Potency result in experiment [1], in experiment [2], in experiment [3], in experiment [4] and in experiment [5] was “inactive” throughout.

Consider `COCCn1c(=N)c(C(=O)NC2CCCC2)cc2c(=O)n3cc(C)ccc3nc21`, for which the Potency result in experiment [1], in experiment [2], in experiment [3], in experiment [4] and in experiment [5] was “inactive” each time.

Regarding `O=C(O)c1ccc(NC2=C/C(=N/S(=O)(=O)c3cccs3)c3ccccc3C2=O)cc1`, in experiment [1], the Potency was 60.1 µM (active). Besides, the Potency entry in experiment [2], in experiment [3], in experiment [4] and in experiment [5] was “inactive” in each case.

On to `Cn1c(=O)c2c(nc(N3CCOCC3)n2CCSc2ncccn2)n(C)c1=O`, for which the Potency result in experiment [1] and in experiment [2] was “inactive” in each case. The activation in experiment [3] is 5.38% [at 17.1 µM, percent relative to cAMP agonist control]. Further, the Potency in experiment [4] is 0.338 µM (active). For the same compound, in experiment [5], the activity change, negative = inhibition is -3.24% [at 30.8 µM].

For the compound `COc1ccc(CCNC(=O)CSc2nc3nc(C)c(Cc4ccc(C)cc4)c(C)n3n2)cc1OC`, the Potency entry in experiment [1], in experiment [2], in experiment [3], in experiment [4] and in experiment [5] was “inactive” in each case.

In the case of `Cc1c(C(=O)NCc2ccc(F)cc2)sc(=O)n1Cc1ccccc1F`, the Potency result in experiment [1], in experiment [2], in experiment [3] and in experiment [5] was “inactive” throughout. Further, the Potency in experiment [4] is 67.5 µM (active).

As for `CCc1nc2ccc(C(=O)N(C)Cc3ccccc3)cn2c1N(CC)Cc1cccc(Br)c1`, the Potency result in experiment [1], in experiment [2] and in experiment [4] was “inactive” each time. In experiment [3], the activation was 3.66% [at 17.1 µM, percent relative to cAMP agonist control]. In experiment [5], the activity change, negative = inhibition is -21% [at 30.8 µM].

With `COc1ccccc1CNC(=O)CCCn1nc(C)c2c(C)n(-c3ccc(C)cc3)nc2c1=O`, the Potency result in experiment [1], in experiment [2], in experiment [3] and in experiment [5] was “inactive” each time. Moreover, in experiment [4], the outcome is “inactive [at 12.7 µM]”.

With `CC1CN(S(=O)(=O)c2cccc(C(=O)Nc3ccccc3N3CCOCC3)c2)CC(C)O1` (stereo not given), the Potency result in experiment [1], in experiment [2] and in experiment [4] was “inactive” each time. Further, the activation in experiment [3] is 3.24% [at 17.1 µM, percent relative to cAMP agonist control]. Further, the activity change, negative = inhibition in experiment [5] was -5.5% [at 30.8 µM].

Consider `CC(C)(C)c1ccc(N=C2SCC(=O)N2Cc2cccs2)cc1`, for which the Potency entry in experiment [1], in experiment [2], in experiment [3], in experiment [4] and in experiment [5] was “inactive” each time.

Take `CCC(=Cc1ccccc1OC)c1ccncc1`: the Potency entry in experiment [1], in experiment [2], in experiment [3], in experiment [4] and in experiment [5] was “inactive” throughout.

In the case of `CN1CCN(C2=C(Cl)C(=O)c3ccccc3C2=O)CC1`, the Potency in experiment [1] was 25.1 µM (active). In addition, the Potency result in experiment [2] and in experiment [4] was “inactive” in each case. In addition, the activation in experiment [3] was 11% [at 17.1 µM, percent relative to cAMP agonist control]. Further, the activity change, negative = inhibition in experiment [5] was 17.9% [at 30.8 µM].

Consider `COc1cccc(OC)c1OC(=O)/C=C/c1ccc(C)o1`, for which the Potency result in experiment [1], in experiment [2] and in experiment [4] was “inactive” each time. The activation in experiment [3] was -0.917% [at 17.1 µM, percent relative to cAMP agonist control]. Besides, in experiment [5], the activity change, negative = inhibition was -18.3% [at 30.8 µM].
